What was measured:
Assay in all cases: PBM binding z-score (relative to random genomic background probes); higher = stronger binding; sequences stand for … in GC…GCGATTGACAGCGTAGAATGAAGG
[1] = system: LXRa homodimer (NR concentration 270 nM)
Summary of the method: (§1)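 Custom Agilent 4×180K protein-binding microarrays carried double-stranded probes, each with a 34-nt variable region. These regions held direct-repeat seeds, single-nucleotide variants, half-site ablations and random human genomic background sequences. Ligand-free nuclear receptor dimers were incubated on the arrays for 1 h, antibodies against each partner (one per run) detected binding, and scanned fluorescence was regression-normalized. Binding z-scores take the random background probes as reference.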

[2] = system: LXRb homodimer (NR concentration 270 nM)
Summary of the method: as §1

[3] = system: PPARg:RXRa (NR concentration 180 nM, RXRa partner concentration 90 nM)
Summary of the method: as §1

[4] = system: PPARg:RXRa 270nM:90nM, anti-RXR (NR concentration 270 nM, RXRa partner concentration 90 nM)
Summary of the method: as §1

[5] = system: PPARg:RXRa 30nM:10nM, anti-RXR (NR concentration 30 nM, RXRa partner concentration 10 nM)
Summary of the method: as §1

[6] = system: PPARg:RXRa 90nM:30nM, anti-RXR (NR concentration 90 nM, RXRa partner concentration 30 nM)
Summary of the method: as §1

[7] = system: PPARg:RXRa DBDmut IVT, anti-RXR (DBD mutation: RXRa K156A/R161A, NR concentration 270 nM, RXRa partner concentration 90 nM)
Summary of the method: as §1

[8] = system: PPARg:RXRa IVT, anti-PPARg (NR concentration 270 nM, RXRa partner concentration 90 nM)
Summary of the method: as §1

[9] = system: PPARg DBDmut:RXRa IVT, anti-PPARg (DBD mutation: PPARg1 K132A/R137A, NR concentration 270 nM, RXRa partner concentration 90 nM)
Summary of the method: as §1

[10] = system: PPARg DBDmut IVT, anti-PPARg (DBD mutation: PPARg1 K132A/R137A, NR concentration 270 nM)
Summary of the method: as §1

[11] = system: PPARg homodimer (NR concentration 180 nM)
Summary of the method: as §1

[12] = system: PXR:RXRa (NR concentration 270 nM, RXRa partner concentration 90 nM)
Summary of the method: as §1

[13] = system: PXR homodimer (NR concentration 270 nM)
Summary of the method: as §1

[14] = system: RARa homodimer (NR concentration 270 nM)
Summary of the method: as §1

[15] = system: RARb homodimer (NR concentration 270 nM)
Summary of the method: as §1

[16] = system: RARa:RXR (NR concentration 270 nM, RXRa partner concentration 90 nM)
Summary of the method: as §1

| Sequence | PBM binding z-score [1] | PBM binding z-score [2] | PBM binding z-score [3] | PBM binding z-score [4] | PBM binding z-score [5] | PBM binding z-score [6] | PBM binding z-score [7] | PBM binding z-score [8] | PBM binding z-score [9] | PBM binding z-score [10] | PBM binding z-score [11] | PBM binding z-score [12] | PBM binding z-score [13] | PBM binding z-score [14] | PBM binding z-score [15] | PBM binding z-score [16] |
| --- | --- | --- | --- | --- | --- | --- | --- | --- | --- | --- | --- | --- | --- | --- | --- | --- |
| CCTTAGGGGTCAAGGTTATAGCACGGGTGGTACG | 1.33 | 1.15 | 8.58 | 7.98 | 5.01 | 7.42 | 3.07 | 5.19 | 1.1 | 0.837 | 4.4 | 6.23 | 1.1 | 2.38 | 5.11 | – |
| CGTCAAAGGTCAAGGTCAGTGAAAGAGACTCGAA | 3.09 | 3.05 | – | 8.78 | 6.2 | 8.38 | 4.74 | 6.36 | 3.41 | 4.07 | 6.26 | 6.26 | 1.8 | 4.06 | 5.34 | 6.98 |
| GCTTACGGGTCAAAGGTCATAGCATGAATAGAAT | 4.02 | 1.77 | – | 10.4 | 12.9 | 12.5 | 5.72 | 7.02 | 2.05 | 1.67 | 4.66 | – | 1.47 | 2.21 | 5.12 | – |
| CTACCAAGGTCAACAAGGTCGTTGATTACTATTC | 3.79 | 1.23 | 5.57 | 6.01 | 2.68 | 4.51 | 4.52 | 4.74 | 1.26 | 1.4 | 4.44 | – | 12.6 | 3.35 | 5.25 | 6.63 |
| CCTTAGGGGTCACGAGGTTATAGCACGACGAGCG | 1.59 | 0.631 | – | 9.08 | 6.93 | 8.31 | 5.82 | 6.5 | 3.28 | 2.27 | 5.3 | – | 0.897 | 2.78 | 5.21 | – |
| AGTCAAAGGTCATCTAGGTAACGTAAGATATGCT | 4.61 | 5.04 | – | 8.23 | 6.82 | 8.3 | 4.12 | 6.77 | 2.25 | 1.94 | 3.75 | 5.44 | 1.34 | 2.2 | 5.29 | 6.03 |
| CAAACGAGGTCACGAAAGGTCAAAGTCGAATGAC | 9.67 | 3.56 | 10.1 | 8.71 | 6.72 | 8.74 | 6.75 | 7.7 | 2.28 | 3.02 | 7.67 | – | 9.37 | 5.09 | 6.1 | – |
| ATCGAAAGGTCAAGGTGAGTATAGAGAAAGGGAA | 2.78 | 3.58 | 8.08 | 7.77 | 5.24 | 7.07 | 3.34 | 5.43 | 2.02 | 1.2 | 4.09 | 5.13 | 1.19 | 2.51 | 5.32 | 5.85 |
